The values that follow come from PubChem BioAssay AID2314 (National Center for Advancing Translational Sciences (NCATS), 2010).

Screen size: about 300,000 compounds; about 37,000 (12%) were called active. Rule as the data show it: active = max response mostly above about 13% (no sharp cut-off); inactive = mostly below about 14%. Shown is part of a subset that was picked to be rich in actives.

The experiment can be described thus: Cycloheximide Counterscreen for Small Molecule Inhibitors of Shiga Toxin. Also: read at 38.3 µM for the half of the compounds with a filed dose; 0% is about no effect. As to conditions: cell reporter, cycloheximide protein synthesis inhibition counterscreen; stronger effect = higher value. In general terms: A counterscreen serves to expose hits that act by an unwanted route or on another target.
Take `COC(=O)c1ccc(COc2ccc(C#N)cc2)o1`: the max response is 0.875% (inactive).
In the case of `CC(=O)Nc1ccc(OCC(=O)NCc2ccc(C)cc2)cc1`, the max response was 7.82% (inactive).
Regarding `Cc1ccc(-c2noc(CSc3nnnn3-c3ccccc3)n2)cc1`, the max response is 17.8% (active).
As for `CC(=O)Nc1ccc(NC(=S)NC(=O)c2ccc([N+](=O)[O-])c(C)c2)cc1`, the max response is 17.1% (active).
Regarding `O=C(CNC(=O)C(c1ccccc1)c1ccccc1)N/N=C\c1ccc2c(c1)OCO2`, the max response was 35.9% (active).
On to `O=C(Nn1cnnc1)c1cc(Cl)ccc1Cl`, for which the max response is 1.72% (inactive).
The value for `O=C(CCc1nnc(CCCCc2ccccc2)o1)NC(c1cccnc1)C(F)(F)F` (centres undefined) was -3.39% (inactive); that for `CC(=O)Nc1ccc(C(=O)CSc2nc3ccc(C)cc3[nH]2)cc1` was 19.9% (active); that for `Brc1ccc2ncnc(NCc3cccnc3)c2c1` was 8.06% (inactive).
With `COC(=O)c1ccc(-c2noc(CN(Cc3ccccn3)CC3CCCO3)n2)cc1` (centres undefined), the max response was -2.22% (inactive).
`CC(CN1CCOCC1)c1ccccc1` (centres undefined): the max response was 2.67% (inactive).
For `CN1c2ccc([N+](=O)[O-])cc2C(C)(C)C12C=Cc1cc(C(=O)O)ccc1O2` (centres undefined), the max response is -2.71% (inactive).
As to `O=C(CN(C(=O)CNC(=O)c1cccs1)c1cccc(F)c1)NC1CCCCC1`, the max response was 0.305% (inactive).
With `CN(C)c1cc(-c2ccc(F)cc2)oc(=O)c1Cl`, the max response is 2.21% (inactive).
Regarding `COc1ccc(N(CC(=O)NCCSCc2cccc(Cl)c2)S(C)(=O)=O)cc1`, the max response was 10.3% (inactive).
Consider `CC1CCc2c(nc3ncnn3c2Nc2ccc(OC(F)(F)F)cc2)C1` (centres undefined), for which the max response is 0.841% (inactive).
To `Cc1ccc(-c2nc(C#N)c(NCCCn3ccnc3)o2)cc1` belongs 16.7% (active); to `O=C1C=CC(=O)N1c1ccc(N2CCCCC2)cc1`, 8% (inactive).
To `Cc1ccc(C(=O)COc2cccc(NC(=O)c3ccco3)c2)cc1` belongs 4.03% (inactive).
Regarding `O=C(NCCc1ccccc1)C1CCC(Cn2c(=O)c3ccccc3n(Cc3cccnc3)c2=O)CC1` (centres undefined), the max response is -1.63% (inactive).
For the molecule `Cc1ccc(Nc2c(F)c(F)c(F)c(F)c2C(=O)O)c(C)c1`, the max response was -3.03% (inactive).
Consider `COc1ccc(-c2nn(-c3ccccc3)cc2/C=C2/SC(=S)N(CCCC(=O)O)C2=O)c(C)c1`, for which the max response was -2.33% (inactive).
To `c1ccc2c(c1)CCc1snnc1-2` belongs -1.75% (inactive).
For the molecule `Cc1cccc(NC(=O)c2ccc3ccccc3n2)n1`, the max response is 56.4% (active).
For the molecule `CC(NC(=O)C1CCCN(S(=O)(=O)c2ccc(-n3cnnn3)cc2)C1)c1ccc(F)cc1` (centres undefined), the max response is 1.89% (inactive).
In the case of `CCCCC1(C(=O)OCC)NC(c2ccc(O)cc2)C2C(=O)N(c3ccccc3)C(=O)C21` (centres undefined), the max response was -1.77% (inactive).
The value for `COc1ccc(N(Cc2cc3cc(OC)ccc3[nH]c2=O)S(C)(=O)=O)cc1` was -1.64% (inactive); that for `COc1cc(C(=O)NCc2ccc3c(c2)cc(C)n3C)cc(OC)c1OC` was -6.41% (inactive).
For `COc1cc(/C=N/NC(=O)Cc2ccccc2)cc(OC)c1OC`, the max response is -1.38% (inactive).
`Cc1sc2ncn(CC(=O)NCCCC(=O)NCc3ccc(F)cc3)c(=O)c2c1C`: the max response was -1.09% (inactive).
For `O=[N+]([O-])c1ccc(N/N=C/c2ccccc2)cc1`, the max response is 34.7% (active).
As to `CN(Cc1ccc(F)cc1Cl)S(=O)(=O)c1cccs1`, the max response is 15.3% (inactive).
Take `CN(C(=O)CSc1nnc(-c2c[nH]c3ccccc23)o1)C1CCS(=O)(=O)C1` (centres undefined): the max response is 1.22% (inactive).
Regarding `Cc1cccc(CN2CCC(CNC(=O)Nc3ccc(F)c(Cl)c3)CC2)c1`, the max response was 0.642% (inactive).
With `CC(=O)Oc1ccccc1C1=NN(C(C)=O)C(c2ccccc2)C1` (centres undefined), the max response is 9.57% (inactive).
On to `CCn1ccnc1CN(C)Cc1nc(-c2ccc3c(c2)OCO3)no1`, for which the max response is 28.4% (active).
Turning to `Cc1cc(/C=C2/C(=N)N3C(=NC2=O)SN=C3S(C)(=O)=O)c(C)n1-c1ccccc1`, the max response is 28.8% (active).
The value for `Cc1ccn(CCC(=O)N2c3ccccc3CC2C)n1` (centres undefined) was -3.05% (inactive).
For the molecule `O=C(c1c(Cl)cccc1Cl)N1CCN(c2cccc3[nH]ccc23)CC1`, the max response was -4.42% (inactive).
Take `Cc1ccc(-n2ncc3c2CC(C)(C)CC3NC(=O)CCc2cnn(C)c2)cc1` (centres undefined): the max response is -4.22% (inactive).
Turning to `O=S(=O)(c1ccc(Cl)cc1)c1nc(-c2ccco2)oc1N1CCCCC1`, the max response was 3.16% (inactive).
`Cc1cccc(C(=O)NNC(=O)CSc2nnc(C(C)C)n2C)c1`: the max response is -5.35% (inactive).
To `COCCOC1CCN(C(=O)c2ccc(OC)c(OC3CCN(C(C)C)CC3)c2)CC1` belongs -2.04% (inactive); to `COc1cc2c3c(c1)/C(=C1/SC(=S)NC1=O)C(=O)N3C(C)(C)C=C2C`, -0.91% (inactive).
Take `CC(=O)c1c(C)[nH]c(C(=O)COC(=O)c2cccc(S(=O)(=O)N(C)c3ccccc3)c2)c1C`: the max response is 6.94% (inactive).
Consider `Cc1cc(C(F)F)nn1CC(=O)NC1CCCCCC1`, for which the max response was 6.8% (inactive).
Turning to `COC(=O)c1ccccc1N=Nc1c(C)[nH][nH]c1=O`, the max response was -1.54% (inactive).
To `COc1cccc(NC(=O)COC(=O)CCOc2ccccc2OC)c1` belongs -1.24% (inactive).
To `CCOc1ccc(NC(=O)C2CCN(C(=O)N3CCOc4ccccc43)CC2)cc1` belongs -1.22% (inactive); to `CCOC(=O)c1c(NC(=O)C2CC=CCC2C(=O)O)sc(C)c1CC` (centres undefined), -3.33% (inactive); to `Cn1cccc1C(=O)Nc1nccs1`, 18.6% (active).
Regarding `C/C(CC(=O)Nc1cccc(F)c1)=N\NC(=O)C(=O)NC1CCCCC1`, the max response is 12.1% (active).
To `COc1ccc(C(CNC(=O)c2ccc(S(=O)(=O)Nc3ccccc3F)cc2)N(C)C)cc1` (centres undefined) belongs -6% (inactive); to `CC1CCCN(S(=O)(=O)c2ccc(-c3ccc(=O)[nH]n3)o2)C1` (centres undefined), -2.93% (inactive).
As to `O=C(Cn1c(-c2cncs2)nc2ccccc21)NC1CCCC1`, the max response was -2.22% (inactive).
For `CN(C)CCN(Cc1ccccc1)S(=O)(=O)c1csc(C(N)=O)c1`, the max response is -8.34% (inactive).
Consider `COc1ccc(C2=NS(=O)(=O)N(C)C(C(=O)N3CCCCC3)=C2)cc1`, for which the max response is 0.248% (inactive).
For `Cc1ccc(N(Cc2ccc(C(=O)Nc3ccccc3C(=O)NCc3ccco3)cc2)S(C)(=O)=O)cc1C`, the max response was -1.16% (inactive).
On to `Cc1nc2ccc(C(=O)N(C)CC3CCCN(CCc4ccc(Cl)cc4)C3)cc2[nH]1` (centres undefined), for which the max response is -2.66% (inactive).
Turning to `O=S(O)S(=O)(=O)O`, the max response is -2.81% (inactive).
Consider `O=C(COC(=O)c1ccc(NS(=O)(=O)c2cccs2)cc1O)Nc1ccc(F)cc1`, for which the max response was 0.935% (inactive).
Turning to `Cc1c(Br)c([N+](=O)[O-])nn1CC(=O)N1CCN(Cc2ccccc2)CC1`, the max response was 14.4% (active).
Regarding `CC1(C)CCSC(/C=C/c2ccccc2)=N1`, the max response is 32.8% (active).
`COc1cccc(C(=O)Nc2nnc(S(=O)(=O)N(C)c3ccccc3)s2)c1`: the max response was -2.81% (inactive).
With `O=C(c1cnc(Cl)c(Cl)c1)N1CCN(S(=O)(=O)c2ccc(F)cc2)CC1`, the max response is -7.24% (inactive).
The value for `O=C(N/N=C/C=C/c1ccco1)c1cccs1` was 46% (active); that for `Cc1ccc(NS(=O)(=O)c2c(C)[nH]c(=O)[nH]c2=O)cc1C` was -1.76% (inactive); that for `COc1ccc(C(=O)/C=C/Nc2ccccn2)cc1` was 2.25% (inactive).
To `O=C(O)c1ccccc1-c1ccccc1C(=O)NCCc1ccccc1` belongs 0.507% (inactive); to `CSc1ccc(/C=N\NC(=O)COc2ccc(Cl)cc2Br)cc1`, 11.1% (inactive); to `CCOC(=O)c1c(C)[nH]c(C(=O)NCCN2CCOCC2)c1C`, -3.76% (inactive).
For the molecule `CCN1CCC2(CCN(Cc3cn[nH]c3-c3ccc(OC)c(F)c3)C2)C1` (centres undefined), the max response is -2.52% (inactive).
For the molecule `Cc1cccc(C)c1OC(=O)CSc1nnc(-c2ccccc2)o1`, the max response was -2.59% (inactive).
To `COC(=O)c1cccc(N(CC(=O)NCC2CCCO2)C(=O)CCC(=O)Nc2cc(C)on2)c1` (centres undefined) belongs -2.44% (inactive).
As for `Cc1ccc(-n2c(C)cc(/C=C(\C#N)C(=O)NCC3CCCO3)c2C)cc1` (centres undefined), the max response is 50.5% (active).
Regarding `Cc1cc(C)c(S(=O)(=O)N(C)CC(=O)NCC2CCCO2)c(C)c1` (centres undefined), the max response was -2.82% (inactive).
For `Cc1cnc(NC(=O)c2ccccn2)s1`, the max response is 26.4% (active).
The value for `CC(=O)c1ccccc1OCc1ccc(C(=O)c2ccccc2)cc1` was 2.75% (inactive).
For `CCO[C@H]1OC(C(=O)NCc2ccccc2)=C[C@@H](c2coc3ccccc3c2=O)[C@@H]1CCCO`, the max response was -1.05% (inactive).
`Cc1cccc(C(=O)Nc2ccc(C(=O)N/N=C/c3cccc(C)n3)cc2)c1`: the max response is 5.54% (inactive).
Regarding `COc1ccc(N(CC(=O)Nc2cc(OC)ccc2OC)S(=O)(=O)c2c(C)noc2C)cc1`, the max response is -6.58% (inactive).
The value for `CCc1cccc(C)c1NS(=O)(=O)c1cc(Br)cnc1N` was -7.68% (inactive); that for `O=C(CN1CCN(c2ccccn2)CC1)Nc1ccc(Br)cc1` was -4.91% (inactive).
Take `CC[C@H](C)[C@H](NC(=O)[C@H](CCCNC(=N)N)NC(=O)[C@H](CCCNC(=N)N)NC(=O)[C@H](CC(C)C)NC(=O)[C@H](Cc1ccccc1)NC(=O)CNC(=O)CNC(=O)[C@@H](N)Cc1ccc(O)cc1)C(=O)N[C@@H](CCCNC(=N)N)C(=O)N1CCC[C@H]1C(=O)N[C@@H](CCCCN)C(=O)N[C@@H](CC(C)C)C(=O)N[C@@H](CCCCN)C(=O)N[C@@H](Cc1c[nH]c2ccccc12)C(=O)N[C@@H](CC(=O)O)C(=O)N[C@@H](CC(N)=O)C(=O)N[C@@H](CCC(N)=O)C(=O)O`: the max response is -3.93% (inactive).
Turning to `Cc1cc2c(cc1C)[n+](C)cn2CC(O)COCC1CC=CCC1` (centres undefined), the max response is -1.8% (inactive).
To `CC(=O)Nc1ccc(Nc2c([N+](=O)[O-])cc(S(C)(=O)=O)cc2[N+](=O)[O-])cc1` belongs -3.33% (inactive); to `CC(=O)c1sc(N/N=C\c2ccc(C)cc2)nc1C`, 48.9% (active).
As for `Cc1ccc(S(=O)(=O)N(CC(=O)NCCSC2CCCCC2)c2ccccc2F)cc1`, the max response is -3.31% (inactive).
For the molecule `Cc1cccc(C(=O)NCCCN(C)CCCNC(=O)c2cccc(C)c2)c1`, the max response is -0.372% (inactive).
For `S=c1[nH]c(-c2cccs2)cn1-c1ccccc1`, the max response is 34.1% (active).
In the case of `CCCOc1ccc(NC(=O)CC2C(=O)N(C)C(=S)N2Cc2ccc3c(c2)OCO3)cc1` (centres undefined), the max response was -2.42% (inactive).
For the molecule `Cc1cc(C(F)(F)F)n2ncc(-c3ccccc3)c2n1`, the max response was 6.21% (inactive).
Take `O=C(c1c(F)cccc1F)N1CCN(c2ncc(Br)cn2)CC1`: the max response was -1.54% (inactive).
Consider `COC(=O)CNC(=O)c1cc(-c2ccncc2)nc2ccccc12`, for which the max response was 7.25% (inactive).
As to `CCN(CC)S(=O)(=O)c1ccc(N2CCCC2)c(NS(=O)(=O)c2cccs2)c1`, the max response is -6.15% (inactive).
For `Cc1ccc(-n2c(O)c(C=NCC3CCCO3)c(=O)[nH]c2=O)c(C)c1` (centres undefined), the max response was -0.95% (inactive).
As for `CC(C)CCOc1ccc(C(=O)C[N+]2(C)CCOCC2)cc1`, the max response was -6.71% (inactive).
Take `Cc1ccc(/C=N/NC(=O)c2cc3ccccc3cc2O)o1`: the max response was 19.4% (active).
For `O=C(CNC(=O)c1ccccc1)NCC(=O)OCC(=O)c1ccccc1`, the max response is -5.87% (inactive).
